Screening data deposited in PubChem BioAssay by NMMLSC.
Hits are enriched below; roughly 1.2% of the tested compounds scored in any of these assays.
RGS4-Gao reg: modulates binding of RGS4 to human Galphao; AID 1415; P09471; binding response (% of control), % at 10 µM; Multiplexed bead flow cytometry; actives lie on both sides; actives 0.33% (n = 220,000); in the data active = binding response below about 49% or above about 150%; inactive = in between;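 note: fluorescent Galphao activated with aluminum fluoride binding bead-coupled RGS4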
Target sequence (P09471 whole entry, looked up): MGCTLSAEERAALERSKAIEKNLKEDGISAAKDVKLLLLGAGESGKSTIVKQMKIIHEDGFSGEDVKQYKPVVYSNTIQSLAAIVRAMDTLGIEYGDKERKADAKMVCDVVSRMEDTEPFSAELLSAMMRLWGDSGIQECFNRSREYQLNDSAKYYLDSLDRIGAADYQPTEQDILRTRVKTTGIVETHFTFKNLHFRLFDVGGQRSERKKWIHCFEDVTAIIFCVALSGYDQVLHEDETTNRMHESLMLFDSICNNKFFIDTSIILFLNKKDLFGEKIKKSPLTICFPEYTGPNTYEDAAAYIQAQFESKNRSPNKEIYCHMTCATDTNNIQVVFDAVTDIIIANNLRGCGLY
GSH fluor: GSH bead compound fluorescence profile | actives 0.25% (n = 190,000) | GSH beads flow cytometry, compound fluorescence 488/530 nm; hits give high values | AID 1776 | fluorescence (KMESF) at 10 µM; in the data active = fluorescence above about 89;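 note: glutathione beads carrying GST-tagged Bcl family fusion proteins plus one bare bead set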
RGS16-Gao: modulates binding between human RGS16 and Galphao. bead-based flow cytometry RGS16-Galphao binding, fluorescence; actives lie on both sides. binding response (% of control), % at 10 µM. actives 0.38% (n = 220,000);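 note: Galphao activated by GDP with aluminum fluoride before binding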
RGS7-Gao: modulates binding of RGS7 to human Galphao; P09471; Multiplexed bead flow cytometry; actives lie on both sides; binding response (% of control), % at 10 µM; actives 0.35% (n = 220,000); AID 1439; in the data active = binding response below about 49% or above about 150%; inconclusive = no clear call, values can overlap the other calls; inactive = in between;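 note: fluorescent Galphao held in activated GDP-AlF4 state binding bead-coupled RGS7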
RGS8-Gao reg: human RGS8-Galphao interaction regulation; P09471; multiplexed bead flow cytometry, RGS8-Galphao binding; actives lie on both sides; response (percent of control binding), % at 10 µM; actives 0.34% (n = 220,000); AID 1423; in the data active = response below about 60% or above about 140%; inactive = in between;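 note: Galphao activated as the GDP aluminium fluoride complex binding bead-coupled RGS8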
Avidin bead fluor: avidin bead compound fluorescence profile. Avidin beads, compound fluorescence 488/530 nm, flow cytometry; hits give high values. fluorescence (KMESF) at 10 µM. actives 0.38% (n = 220,000). AID 1775; in the data active = fluorescence above about 47
RGS4-Gao HTS: regulators of human RGS4-Galphao interaction. shares compounds with RGS16-Gao. multiplexed bead flow cytometry, RGS–Galpha-o binding. RGS4–Galpha-o binding response, % at 10 µM. actives 99% (n = 1,600). AID 1504;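 note: fluorescently labeled Galpha-o bound to GDP with aluminium fluoride binding biotinylated RGS beads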
Target sequence (P09471 whole entry, looked up): as above
Target sequence (P49798 whole entry, looked up): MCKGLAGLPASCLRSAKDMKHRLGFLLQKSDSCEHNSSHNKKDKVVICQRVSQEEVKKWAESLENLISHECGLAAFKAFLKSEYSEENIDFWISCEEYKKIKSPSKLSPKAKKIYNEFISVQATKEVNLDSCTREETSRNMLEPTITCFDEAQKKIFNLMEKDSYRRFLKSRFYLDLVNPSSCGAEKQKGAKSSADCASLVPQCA
Biotin-avidin: counter-screen: compounds disrupting biotin binding to avidin beads; streptavidin beads, fluorescein-biotin binding, flow cytometry; inhibition, % at 10 µM; 1,700 tested, under 10 active; shares compounds with RGS16-Gao;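 active = inhibition above 50%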;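 note: median green fluorescence of gated singlet beads compared with DMSO control wells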
RGS8-Gao confirm: confirmation of regulators of human RGS8-Galphao interaction; shares compounds with RGS16-Gao; bead-based flow cytometry RGS8-Galphao binding, fluorescence; actives lie on both sides; binding response (% of control), % at 10 µM; actives 3% (n = 1,700); AID 1836; in the data active = binding response below about 72% or above about 130%; inactive = in between;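 note: Galphao activated as GDP AlF4 complex before binding bead RGS8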
RGS7-Gao single: RGS7-Galphao interaction regulation, single point confirmation; shares compounds with RGS16-Gao; bead-based flow cytometry RGS7-Galphao binding; actives lie on both sides; response (percent of control binding), % at 10 µM; actives 7.8% (n = 1,700); in the data active = response below about 75% or above about 130%; inactive = in between;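 note: fluorescent Galphao activated with GDP and aluminum fluoride binding bead-coupled RGS7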
RGS16-Gao single: confirmation of regulators of human RGS16-Galphao interaction | shares compounds with RGS16-Gao | bead-based flow cytometry, RGS16-Galphao binding; actives lie on both sides | response (% of control binding), % at 10 µM | actives 4% (n = 1,700) | AID 1838; in the data active = response below about 74% or above about 130%; inactive = in between;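 note: Galphao activated as the GDP aluminium fluoride complex binding bead-coupled RGS16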
RGS4-Gao confirm: RGS4-Galphao interaction regulation, single point confirmation; actives 4% (n = 1,700); shares compounds with RGS16-Gao; RGS4-Galphao binding, multiplexed bead flow cytometry; actives lie on both sides; AID 1840; binding response (% of control), % at 10 µM; in the data active = binding response below about 74% or above about 130%; inactive = in between
RGS19-Gao single: RGS19-Galphao interaction regulation, single point confirmation; shares compounds with RGS16-Gao; bead-based flow cytometry RGS19-Galphao binding; actives lie on both sides; response (percent of control binding), % at 10 µM; actives 5% (n = 1,700); AID 1841; in the data active = response below about 50% or above about 160%; inactive = in between
Large screens that a line does not name were inactive (follow-up assays come after a bar, where shown); [ ] = remark or other dose. Unless noted, the rule behind the calls is not given here.

Cc1ccccc1NC(=O)CN1C(=O)NC2(CCCCC2)C1=O	none (no result: RGS4-Gao reg, RGS16-Gao, RGS7-Gao, RGS8-Gao reg, Avidin bead fluor) | Biotin-avidin inactive | RGS8-Gao confirm inactive | RGS7-Gao single inactive | RGS16-Gao single inactive | RGS4-Gao confirm inactive | RGS19-Gao single inactive
CCCCN1C(=O)NC(NC(C)=O)(C(F)(F)F)C1=O (centres undefined)	none
Cc1ccc(Cl)cc1N(CC(=O)NC1CCCCC1)S(C)(=O)=O	RGS4-Gao reg 180[activator], RGS7-Gao 197[activator], RGS8-Gao reg 247[activator] | Biotin-avidin inactive | RGS8-Gao confirm inactive | RGS7-Gao single inactive | RGS16-Gao single inactive | RGS4-Gao confirm inactive | RGS19-Gao single inactive
O=C(O)c1cc(S(=O)(=O)N2CCOCC2)ccc1N1CCCCC1	none
COc1ccc(C(=O)Nc2ccc(-c3cn4ccsc4n3)cc2)cc1S(=O)(=O)N1CCOCC1	RGS4-Gao reg -45.8, RGS16-Gao -56.4, RGS7-Gao -7.2, RGS8-Gao reg 17.2 (no result: Avidin bead fluor) | Biotin-avidin inactive | RGS8-Gao confirm inactive | RGS7-Gao single inactive | RGS16-Gao single inactive | RGS4-Gao confirm inactive | RGS19-Gao single inactive
O=[N+]([O-])c1ccccc1OCCOc1ccccc1[N+](=O)[O-]	RGS7-Gao inconclusive (no result: GSH fluor)
CCS(=O)(=O)c1cc([N+](=O)[O-])c(Sc2ccccc2NC(C)=O)s1	RGS4-Gao reg 17, RGS16-Gao 9.3, RGS7-Gao inconclusive, RGS8-Gao reg 21 (no result: GSH fluor) | Biotin-avidin inactive | RGS8-Gao confirm 63 | RGS7-Gao single inactive | RGS16-Gao single 58 | RGS4-Gao confirm inactive | RGS19-Gao single 10
O=c1c2ccccc2sn1-c1cc(S(=O)(=O)N2CCOCC2)ccc1N1CCCC1	RGS16-Gao -21.1, RGS8-Gao reg 40.9 | RGS4-Gao HTS 85.8 | Biotin-avidin inactive | RGS8-Gao confirm 37.6 | RGS7-Gao single inactive | RGS16-Gao single 10.5 | RGS4-Gao confirm inactive | RGS19-Gao single 4.4
COC(=O)C1=C(C)OC(N)=C(C#N)C1c1cc2cccc(C)c2nc1Cl (centres undefined)	none
CCCc1nc2oc3c(NCCOCCO)ncnc3c2c2c1COC(C)(C)C2	RGS4-Gao reg 165[activator], RGS7-Gao 173[activator] | Biotin-avidin inactive | RGS8-Gao confirm inactive | RGS7-Gao single inactive | RGS16-Gao single inactive | RGS4-Gao confirm inactive | RGS19-Gao single inactive
Nc1nc(SCC(=O)Nc2cc(C(F)(F)F)ccc2N2CCOCC2)n[nH]1	RGS4-Gao reg 29, RGS16-Gao 16, RGS7-Gao 24, RGS8-Gao reg 18 | Biotin-avidin inactive | RGS8-Gao confirm inactive | RGS7-Gao single inactive | RGS16-Gao single inactive | RGS4-Gao confirm inactive | RGS19-Gao single inactive
CCN1CCN(Cc2c(O)ccc3c2O/C(=C\C=C\c2ccccc2)C3=O)CC1	RGS16-Gao 187[activator] | RGS4-Gao HTS 106 | Biotin-avidin inactive | RGS8-Gao confirm inactive | RGS7-Gao single inactive | RGS16-Gao single inactive | RGS4-Gao confirm inactive | RGS19-Gao single inactive
CC(C)NS(=O)(=O)c1ccc(OCC(=O)Nc2ccc3c(c2)OCO3)cc1	RGS4-Gao reg 38, RGS7-Gao 31, RGS8-Gao reg 39 | Biotin-avidin inactive | RGS8-Gao confirm inactive | RGS7-Gao single inactive | RGS16-Gao single inactive | RGS4-Gao confirm inactive | RGS19-Gao single inactive
C/C(=N/NC(=O)CNC(=O)Cc1ccc(Cl)cc1)c1ccco1	RGS7-Gao inconclusive (no result: GSH fluor)
Cc1cc(C)c2oc(C(=O)Nc3ccc(S(=O)(=O)N4CCCC(C)C4)cc3)cc(=O)c2c1 (centres undefined)	RGS4-Gao reg 152[activator], RGS7-Gao 168[activator], Avidin bead fluor 93 | Biotin-avidin inactive | RGS8-Gao confirm inactive | RGS7-Gao single inactive | RGS16-Gao single inactive | RGS4-Gao confirm inactive | RGS19-Gao single inactive
CCN(N=O)[C@@H](Cc1ccccc1)CN(N=O)[C@@H](Cc1ccccc1)CN(C)N=O	RGS4-Gao reg 30, RGS16-Gao 21, RGS7-Gao 17, RGS8-Gao reg 29 | Biotin-avidin inactive | RGS8-Gao confirm inactive | RGS7-Gao single inactive | RGS16-Gao single inactive | RGS4-Gao confirm inactive | RGS19-Gao single inactive
CC(C(=O)c1ccc(-c2ccccc2)cc1)[n+]1cccc(NC(=O)c2ccccc2)c1 (centres undefined)	none (no result: RGS4-Gao reg, GSH fluor, RGS16-Gao, RGS7-Gao, RGS8-Gao reg, Avidin bead fluor) | Biotin-avidin inactive | RGS8-Gao confirm inactive | RGS7-Gao single inactive | RGS16-Gao single inactive | RGS4-Gao confirm inactive | RGS19-Gao single inactive
CNc1ccc([N+](=O)[O-])cc1-c1nc2ccccc2[nH]c1=O	RGS7-Gao inconclusive (no result: GSH fluor)
CCCC(=O)NCn1nnc(-c2ccc(Cl)cc2)n1	RGS4-Gao reg 346[activator], RGS16-Gao 273[activator], RGS7-Gao 295[activator], Avidin bead fluor 50 | Biotin-avidin inactive | RGS8-Gao confirm inactive | RGS7-Gao single inactive | RGS16-Gao single inactive | RGS4-Gao confirm inactive | RGS19-Gao single inactive
COc1ccccc1OCc1nc(C#N)c(N2CCCC2)o1	RGS4-Gao reg 21.6, RGS7-Gao 13.3, RGS8-Gao reg 16.4 | Biotin-avidin inactive | RGS8-Gao confirm inactive | RGS7-Gao single inactive | RGS16-Gao single inactive | RGS4-Gao confirm inactive | RGS19-Gao single inactive
Cc1nn(C)c(C)c1C1C(C#N)=C(N)Oc2n[nH]c(C)c21 (centres undefined)	RGS16-Gao 230.3[activator], RGS8-Gao reg 140.3[activator] | RGS4-Gao HTS 109.6 | Biotin-avidin inactive | RGS8-Gao confirm inactive | RGS7-Gao single inactive | RGS16-Gao single inactive | RGS4-Gao confirm inactive | RGS19-Gao single inactive
CCOc1ccccc1N1CCN(C(=O)c2ccncc2)CC1	none
CNC(=O)c1ccccc1Sc1ccccc1CO	RGS7-Gao inconclusive (no result: GSH fluor) | Biotin-avidin inactive | RGS8-Gao confirm inactive | RGS7-Gao single inactive | RGS16-Gao single inactive | RGS4-Gao confirm inactive | RGS19-Gao single inactive
Cn1c(-c2cccc(Br)c2)cnc1NCc1cccnc1	none
COc1ccc(NC(C)=O)cc1NC(=O)CN1CCN(C(=O)c2ccco2)CC1	RGS8-Gao reg 153.5[activator] | RGS4-Gao HTS 130.1 | Biotin-avidin inactive | RGS8-Gao confirm inactive | RGS7-Gao single inactive | RGS16-Gao single inactive | RGS4-Gao confirm inactive | RGS19-Gao single inactive
